Test results as given in PMC4336329 (PLoS ONE, 2015).
Screen size: about 310,000 compounds; about 14,000 (4.5%) showed an effect of 50% or more. The effect is printed as a negative number. The sample holds strong results, similar compounds and a random draw of the others, so the mix is not that of the screen.

Target: human ether-à-go-go-related gene (hERG) potassium channel (human, UniProt Q12809)
Assay: primary screen, population patch clamp on CHO cells stably expressing hERG; higher = less effect of the substance
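Note: peak tail current of the secondary pulse compared with the same well before compound.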

Chain of human ether-à-go-go-related gene (hERG) potassium channel (Q12809 whole entry, looked up): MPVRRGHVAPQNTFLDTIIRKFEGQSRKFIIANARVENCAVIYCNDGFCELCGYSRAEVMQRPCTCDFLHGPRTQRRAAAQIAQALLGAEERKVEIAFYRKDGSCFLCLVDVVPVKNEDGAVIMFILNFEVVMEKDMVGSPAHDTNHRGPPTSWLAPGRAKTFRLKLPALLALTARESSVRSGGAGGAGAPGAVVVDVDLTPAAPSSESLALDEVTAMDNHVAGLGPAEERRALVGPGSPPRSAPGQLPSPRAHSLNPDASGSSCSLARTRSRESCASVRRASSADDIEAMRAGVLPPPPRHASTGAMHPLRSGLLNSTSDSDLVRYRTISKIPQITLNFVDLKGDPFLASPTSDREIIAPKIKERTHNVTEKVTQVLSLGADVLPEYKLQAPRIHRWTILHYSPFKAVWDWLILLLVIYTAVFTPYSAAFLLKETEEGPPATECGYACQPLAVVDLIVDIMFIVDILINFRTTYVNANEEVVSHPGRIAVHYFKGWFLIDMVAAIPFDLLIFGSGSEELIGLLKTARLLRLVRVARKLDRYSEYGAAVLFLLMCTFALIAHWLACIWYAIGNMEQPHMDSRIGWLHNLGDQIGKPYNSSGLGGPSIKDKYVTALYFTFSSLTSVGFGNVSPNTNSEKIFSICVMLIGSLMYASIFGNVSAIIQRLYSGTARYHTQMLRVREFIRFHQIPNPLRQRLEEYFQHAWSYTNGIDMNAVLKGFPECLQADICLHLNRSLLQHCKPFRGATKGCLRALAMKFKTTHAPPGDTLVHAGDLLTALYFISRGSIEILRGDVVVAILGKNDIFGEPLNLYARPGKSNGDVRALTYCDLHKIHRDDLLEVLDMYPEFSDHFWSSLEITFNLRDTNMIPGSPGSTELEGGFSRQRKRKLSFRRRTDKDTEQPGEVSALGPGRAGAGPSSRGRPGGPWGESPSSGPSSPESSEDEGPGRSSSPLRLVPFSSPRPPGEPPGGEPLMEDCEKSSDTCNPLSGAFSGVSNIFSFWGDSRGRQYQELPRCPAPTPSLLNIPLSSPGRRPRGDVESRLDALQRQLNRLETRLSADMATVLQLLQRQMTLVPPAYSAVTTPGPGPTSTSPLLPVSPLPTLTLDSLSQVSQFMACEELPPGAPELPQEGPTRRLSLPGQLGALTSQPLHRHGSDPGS

Structure (SMILES) | hERG current change (%, negative = inhibition) at 10uM [%]
COc1ccc(C(=O)C[n+]2ccc3c(c2)nc(-c2ccccc2)n3C)cc1.[Br-] | -1.44
CCn1c(SCC(=O)N2CCN(c3ccccc3)CC2)nc2c(c1=O)SC(C)C2 (centres unmarked) | -48.2
O=C(NCCN1CCOCC1)c1ccc(Cl)c(Cl)c1 | -2.39
COc1ccc(Cl)cc1NC(=S)Nc1cccc(C)c1 | 10.3
COc1ccccc1NS(=O)(=O)c1cccc(C(=O)NN)c1 | -5.56
O=S(=O)(c1cccs1)N1CCc2ccccc2C1 | -5.63
COc1ccc(CN2CCC(C)CC2)cc1OCc1ccccc1 | -49.6
O=C1CN(C(=S)NC(=O)c2ccccc2[N+](=O)[O-])CCN1 | 16.9
CSc1ccc(CN(C)CC(=O)NCCc2ccccc2)cc1 | -35.5
C=CCn1c(=O)c2c(nc3n2CCCN3CCc2ccccc2)n(C)c1=O | -19.8
NC(=O)c1ccccc1NC(=O)CN1CCN(Cc2ccccc2)CC1 | -78.3
N#CCSc1nnc(COc2ccc3ccccc3c2)o1 | -5.89
COc1ccc(Cl)cc1NC(=S)N1CCC(c2ccc(C)cc2)C1 (centres unmarked) | -1.95
Cc1cccc(N=c2oc3cc(O)ccc3cc2C(N)=O)c1 | -17.3
CCOC(=O)c1ccc(COC(=O)CCc2nc(-c3ccccc3)c(-c3ccccc3)o2)cc1 | 1.13
O=C(C[C@H]1C(=O)N(C2CCCCC2)C[C@@H]1Cc1ccccc1)Nc1ccccc1 | -27.4
Cl.N=c1n(CCN2CCCCC2)c2ccccc2n1CC(O)c1ccc(Cl)c(Cl)c1 (centres unmarked) | -105
CCOc1ccc(S(=O)(=O)N2CCC(C(=O)NCc3cccnc3)CC2)cc1 | -27.1
CCOc1ccccc1C(=O)Nc1ccc(NC(=O)c2ccccc2)cc1 | 12.7
COc1ccc(C(=O)CSc2ccc3nnc(-c4cccnc4)n3n2)cc1 | -70.3
Cc1ccc(/C=C2/C(=O)NC(=O)N(Cc3ccc(F)cc3)C2=O)o1 | 19.6
C/C=C/c1ccc(OCCCCOc2ccccc2C(C)=O)c(OC)c1 | -12.1

Structure (SMILES) | hERG current change (%, negative = inhibition) at 10uM [%]
Cc1ccc(S(=O)(=O)N2CCOCC2)cc1NC(=O)c1cc(-c2ccccn2)nc2ccccc12 | -46.7
CC(C)=C(NC(=O)c1ccco1)C(=O)NCCc1nc2ccccc2[nH]1 | 1.12
CC(C)(C)c1ccc(COc2ccsc2C(=O)O)cc1 | -6.72
CCCc1[nH]n(-c2nc3ccccc3s2)c(=O)c1C=NCC(C)C | -75.4
NC(=O)c1ccsc1NC(=O)CS(=O)(=O)c1ccccc1 | -8.27
Oc1ccc(/C=N/N2CCN(Cc3ccccc3)CC2)cc1 | 7.33
C/C(=N\NC(=O)c1ccn(C)n1)c1ccc(NC(=O)c2cccc(F)c2)cc1 | 8.11
COc1ccc(C(=O)NCC(=O)OCc2ccc(Cl)cc2Cl)cc1OC | -6.66
Cc1ccc(CCn2c3c(c4ccccc42)CN(C)CC3)cn1 | -3.74
CCOc1ccccc1N1CCN(C(=O)NCc2ccc(Cl)cc2)CC1 | -14.6
CC(C)/C=C/CN1CCCC(N2CCN(c3cccc(Cl)c3)CC2)C1 (centres unmarked) | -50.7
Cc1ccc(S(=O)(=O)N(CC(=O)NCc2ccncc2)Cc2ccccc2F)cc1 | -78.6
CCN1C(=O)/C(=C/c2ccc3c(c2)CCN3CCCCl)C(=O)NC1=S | -3.76
COc1ccc(OC)c(N2C(=O)NC(=O)C(CCc3ccncc3)(CCc3ccncc3)C2=O)c1 | -41.2
CC(=O)N[C@H]1C(O)O[C@H](CO)[C@@H](O)[C@@H]1O (some centres unmarked) | 9.71
CN(CCOc1ccc(Cl)cc1)C(=O)C1CCN(C(=O)c2ccc(Cl)cc2)CC1 | -75.4
C#C[C@]1(O)CCC2C3CCC4=Cc5oncc5CC4(C)C3CCC21C (some centres unmarked) | -3.2
CCOC(=O)c1cnc(-n2nc(C)cc2C)nc1NCc1ccccc1 | -34.7
CC(=O)Nc1ccc2c(c1)ncn2-c1ccccc1 | 3.72
COCCCn1c(SCC(=O)Nc2cccc(C(=O)OC)c2)nnc1-c1ccncc1 | -15.8
Cl.Fc1cccc(Nc2c3c(nc4ccccc24)CCC3)c1 | -68.2
C/C(CCN1CCc2nc(-c3ccccc3)c(-c3ccccc3)cc2C1)=N\O[C@@H](C)c1cc(-c2c(C)cc(C)cc2C)no1 | 4.08
